Target: MTX3
Assay: pooled miR-30 sensor sort-seq; sequence = guide strand
Conditions: shRNA

Row | Sequence | sensor-assay potency score (higher = more potent)
1 | TTATCTATCACATTGACTTTCA | -0.0166
2 | TTTGCCTTCACACACTTGGTGT | -0.519
3 | TTTAGGAAACCGTACTTTGTAA | -0.773
4 | TAATTGTCACTCTCAACCCAGA | -0.703
5 | TTGCTGAGAGTTCATAATCAGC | -1.72
6 | TAAAGTAATTGTCACTCTCAAC | -1.48
7 | TAGAAGATTTAGGCACTCCTTG | -0.542
8 | TTGGCGAAGATTGTCATCCATC | -1.1
9 | TTAATATTTATCTATGTGCTAC | -0.31
10 | ATAATCAGCATTATATTTCTGT | 0.674
11 | TATCACATTGACTTTCAAGGGT | 0.582

Target: MUC16
Assay: as above
Conditions: shRNA

Row | Sequence | sensor-assay potency score (higher = more potent)
12 | TTGTCTTTGAAACCAGTTCTGG | -0.722
13 | TTGACATAGAGACTGTGCCTGT | -0.153
14 | TTGACATAGAGACTGTCCCTGT | -0.193
15 | TTGACATAGAAACTATTGCTTG | -0.839
16 | TTGTCTGTGATGTTGAACTTGA | -0.129
17 | TTGGACTTTCTGAACTAGCGTG | -0.377
18 | TAGTTGTCGTTGAAACAGCTGA | -0.38
19 | TTGACATAGAGACTGTTCCTGT | -0.0675
20 | TTGACATAGAGACTGTTCCGGT | -0.323
21 | TTTGTCTCTGTTGTTGAGCTGG | 0.192
22 | TTCAGTAGTAGCACTAGTGGGC | 0.151

Reference: the OligoGym collection
